Results with a measured potency or affinity are listed apart. Calls of active or inactive are those of the source. The rule behind the calls is not given here.
assay: PAX5 cellular inhibition readout – cell-based, plate reader, dry powder samples, selectivity assay for PAX8 inhibitor project, dose response (AID 743047); conditions: cell-based PAX5 selectivity counter-screen; series mostly up to 50 µM

Structure (SMILES)	outcome
Cc1ccc(-c2csc(NC3OC(=O)c4ccccc43)n2)cc1 (stereo not given)	inactive
C[C@@H]1CN([C@H](C)CO)C(=O)CCCn2cc(nn2)CO[C@H]1CN(C)C(=O)Nc1ccc(-c2cccs2)cc1	inactive
COc1cc(/C=C2\SC(=S)N(CCC(=O)N3CCCCC3)C2=O)cc(OC)c1OC	inactive
CC(C)(C)c1nnc(NC(=O)CCS(=O)(=O)c2ccccc2)s1	inactive
C[C@H](CO)N1C[C@H](C)[C@H](CN(C)C(=O)Nc2ccc(-c3cccs3)cc2)OCc2cnnn2CCCC1=O	inactive
CN(C)CCCN(C(=O)CCOc1ccccc1)c1nc2c(F)cccc2s1	inactive
O=C(CCS(=O)(=O)c1ccccc1)Nc1nc2ccc(F)cc2s1	inactive
Cc1ccc2cccc(NS(=O)(=O)c3ccccc3)c2n1	inactive
Cc1cc(NC(=O)CCCS(=O)(=O)c2nc(-c3cccs3)cc(C(F)(F)F)n2)no1	inactive
N#C[C@H]1[C@@H](c2ccc(C#Cc3cccc(F)c3)cc2)[C@@H](CO)N1C(=O)C1CCCC1	inactive
COc1ccc(-c2cc(C(F)(F)F)nc(S(=O)(=O)CCCC(=O)Nc3cc(C)on3)n2)cc1OC	inactive
O=C(c1cc(-c2cccs2)on1)N1CCN(C(c2ccccc2)c2ccccc2)CC1	inactive
CC(=O)Nc1ccc(NC(=O)c2nc(S(=O)(=O)Cc3ccccc3)ncc2Cl)cc1	inactive
COCC(=O)N1[C@H](CO)[C@H](c2ccc(-c3cccnc3)cc2)[C@@H]1C#N	inactive
C[C@H](CO)N1C[C@H](C)[C@@H](CN(C)Cc2ccc(-c3ccccc3)cc2)Oc2ccc(NC(=O)C3CC3)cc2CC1=O	inactive
